Results: the supplement of paper PMC12494721
Counter-ions that a name gives are not always drawn.

Key:
Details in all cases: incubation time: 27 h, anaerobic, 37 °C;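 for the amine columns active = adjusted P below 0.05 in both replicates with a change the same way and a mean fold change under 0.8 or over 1.25; inactive = the rest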
[1] = test system: Clostridium sporogenes DSM 1664; assay: growth (OD595) fold change vs plate DMSO controls (fold change (ratio)); higher = more growth
Method in brief: (§1)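 Growth is expressed as the fold change relative to the median of the DMSO control wells on each plate. Cultures in mGAM were grown anaerobically in 96-well plates for 27 h at 37 °C, shaken, and read at 595 nm. Readings were blank-subtracted, corrected for compound background with 20 µM compound solutions in water, and converted to OD with a calibration factor of 5. Fold changes above 1.5 were set to NA, and each value is the mean of 2 biological replicates.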

Escherichia coli IAI1 [2] = assay: as above
Method in brief: as §1

[3] = test system: Klebsiella aerogenes DSM 30053; assay: as above
Method in brief: as §1

[4] = test system: Ruminococcus gnavus DSM 108212; assay: as above
Method in brief: as §1

[5] = test system: Klebsiella aerogenes DSM 30053; assay: fold change of Histamine concentration vs plate DMSO controls (fold change (ratio)); higher = more amine produced, active = hit call of the paper (significant change in both replicates, either direction)
Method in brief: (§2)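 Each value is the fold change relative to DMSO-only wells on the same plate. Four gut bacterial strains were grown anaerobically in mGAM at 37 °C for 27 h in 80 µL wells, starting at OD 0.1 before a 1:1 dilution, with compounds at 20 µM final (sweeteners 50 µM). Whole cultures were extracted with cold acetonitrile/methanol containing 0.1% formic acid, centrifuged, and amines were quantified by LC–triple-quadrupole MS (dynamic MRM) against external calibration curves with within-batch drift correction. Values are means of 2 biological replicates.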

[6] = test system: Clostridium sporogenes DSM 1664; assay: fold change of Tryptamine concentration vs plate DMSO controls (fold change (ratio)); higher = more amine produced, active = hit call of the paper (significant change in both replicates, either direction)
Method in brief: as §2

[7] = test system: Ruminococcus gnavus DSM 108212; assay: as above
Method in brief: as §2

Escherichia coli IAI1 [8] = assay: fold change of Putrescine concentration vs plate DMSO controls (fold change (ratio)); higher = more amine produced, active = hit call of the paper (significant change in both replicates, either direction)
Method in brief: as §2

[9] = test system: Klebsiella aerogenes DSM 30053; assay: as above
Method in brief: as §2

Escherichia coli IAI1 [10] = assay: fold change of Cadaverine concentration vs plate DMSO controls (fold change (ratio)); higher = more amine produced, active = hit call of the paper (significant change in both replicates, either direction)
Method in brief: as §2

[11] = test system: Klebsiella aerogenes DSM 30053; assay: as above
Method in brief: as §2

[12] = test system: Ruminococcus gnavus DSM 108212; assay: fold change of 2-Phenylethylamine concentration vs plate DMSO controls (fold change (ratio)); higher = more amine produced, active = hit call of the paper (significant change in both replicates, either direction)
Method in brief: as §2

Compound	growth [1]	growth (Escherichia coli IAI1 [2])	growth [3]	growth [4]	fold change of Histamine concentration [5]	fold change of Tryptamine concentration [6]	fold change of Tryptamine concentration [7]	fold change of Putrescine concentration (Escherichia coli IAI1 [8])	fold change of Putrescine concentration [9]	fold change of Cadaverine concentration (Escherichia coli IAI1 [10])	fold change of Cadaverine concentration [11]	fold change of 2-Phenylethylamine concentration [12]
Clc1ccc2nsnc2c1NC1=NCCN1 [Tizanidine hydrochloride] (20 µM)	0.00885	1.01	1.15	0.103	0.919 (inactive)	0.0144 (active)	0.0877 (active)	0.984 (inactive)	0.995 (inactive)	0.983 (inactive)	1.02 (inactive)	0.0862 (active)
C[C@]1(Cn2ccnn2)[C@H](C(=O)O)N2C(=O)C[C@H]2S1(=O)=O [Tazobactam] (20 µM)	0.105	1	0.973	1.05	0.904 (inactive)	0.703 (active)	1.05 (inactive)	1.05 (inactive)	1.04 (inactive)	0.989 (inactive)	1.03 (inactive)	1.1 (inactive)
CCC[C@H](N[C@@H](C)C(=O)N1[C@H](C(=O)O)C[C@@H]2CCCC[C@@H]21)C(=O)OCC [Perindopril] (20 µM)	0.997	1	1.05	1.21	0.997 (inactive)	0.965 (inactive)	1.02 (inactive)	0.914 (inactive)	1.03 (inactive)	0.993 (inactive)	1.01 (inactive)	0.995 (inactive)
COc1ccc2[nH]c([S+]([O-])Cc3ncc(C)c(OC)c3C)nc2n1 (centres undefined) [Tenatoprazole] (20 µM)	1	1.06	1.04	1.14	0.985 (inactive)	1.03 (inactive)	1.01 (inactive)	1.06 (inactive)	0.996 (inactive)	0.977 (inactive)	0.995 (inactive)	1.01 (inactive)
Cc1cccc(C)c1OCC(=O)N[C@@H](Cc1ccccc1)[C@@H](O)C[C@H](Cc1ccccc1)NC(=O)[C@H](C(C)C)N1CCCNC1=O [Lopinavir] (20 µM)	1.12	1.01	1.19	1.31	0.963 (inactive)	0.892 (inactive)	0.986 (inactive)	0.989 (inactive)	1.04 (inactive)	1.02 (inactive)	1.02 (inactive)	0.997 (inactive)
CNS(=O)(=O)Cc1ccc2[nH]cc(CCN(C)C)c2c1 [Sumatriptan succinate] (20 µM)	1.11	0.977	1.21	0.976	0.809 (inactive)	1.05 (inactive)	1.01 (inactive)	0.895 (inactive)	0.992 (inactive)	1.03 (inactive)	1.03 (inactive)	1.06 (inactive)
CC(C)COCC(CN(Cc1ccccc1)c1ccccc1)N1CCCC1 (centres undefined) [Bepridil hydrochloride] (20 µM)	0.909	0.996	1.11	0.654	0.937 (inactive)	0.913 (inactive)	0.743 (active)	1.03 (inactive)	1.01 (inactive)	1.01 (inactive)	1.01 (inactive)	0.824 (inactive)
Cc1[nH]c(=O)c(C#N)cc1-c1ccncc1 [Milrinone] (20 µM)	1.08	1.05	0.987	0.92	1.09 (inactive)	0.997 (inactive)	1.03 (inactive)	1.02 (inactive)	1.07 (inactive)	0.924 (inactive)	1.03 (inactive)	0.996 (inactive)
CO/N=C(\C(=O)N[C@@H]1C(=O)N2C(C(=O)[O-])=C(C[n+]3ccn4ncccc43)CS[C@H]12)c1nsc(N)n1 [Cefozopran hydrochloride] (20 µM)	0	0.102	0.153	0.0221	1.35 (active)	0.0264 (active)	0.0903 (active)	2.2 (active)	0.898 (inactive)	2 (active)	1.05 (inactive)	0.0687 (active)
CC[C@H](C)C(=O)O[C@H]1C[C@@H](C)C=C2C=C[C@H](C)[C@H](CC[C@@H]3C[C@@H](O)CC(=O)O3)[C@H]21 [Lovastatin] (20 µM)	1.13	1	0.995	1.16	1.05 (inactive)	0.945 (inactive)	0.995 (inactive)	0.975 (inactive)	1.02 (inactive)	1.01 (inactive)	0.999 (inactive)	0.984 (inactive)
COCC1=C(C(=O)OC(C)OC(=O)OC(C)C)N2C(=O)[C@@H](NC(=O)/C(=N\OC)c3csc(N)n3)[C@H]2SC1 (some centres undefined) [Cefpodoxime proxetil] (20 µM)	1.05	1.01	1.04	1.18	1.06 (inactive)	0.946 (inactive)	0.622 (inactive)	0.972 (inactive)	1.03 (inactive)	1.43 (active)	0.986 (inactive)	0.605 (inactive)
CC(C)NCC(O)c1ccc(NS(C)(=O)=O)cc1 (centres undefined) [Sotalol hydrochloride] (20 µM)	0.907	0.97	1.2	1.01	0.907 (inactive)	1.03 (inactive)	1.18 (inactive)	0.935 (inactive)	1.06 (inactive)	1.08 (inactive)	1.12 (inactive)	1.36 (inactive)
